From PubChem BioAssay (NCATS) come the findings set out here.

Results filed as inconclusive are left out. A number with no mark means an inactive call. The call rests on the fitted dose curve; in most records, active means well fitted inhibition curve with a large enough effect; inconclusive means small, poorly fitted or top-dose-only effect; inactive means flat fitted curve, though single readings scatter.
On the % scale 0 is the no-effect control and ±100 the full control effect.

Sequence of Calcium and integrin-binding protein 1 (Homo sapiens) (Q99828 whole entry, looked up): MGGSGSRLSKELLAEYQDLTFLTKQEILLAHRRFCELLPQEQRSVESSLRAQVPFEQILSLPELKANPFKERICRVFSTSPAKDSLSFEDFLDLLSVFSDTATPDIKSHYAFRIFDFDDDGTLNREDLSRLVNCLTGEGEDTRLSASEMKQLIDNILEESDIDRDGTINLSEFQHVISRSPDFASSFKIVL

This test addresses Calcium and integrin-binding protein 1 (Homo sapiens) (UniProt Q99828). As to the kind of experiment: Primary qHTS for Identification of Calcium Integrin Binding Protein 1 (CIB1) Competitor (AID 1508620).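 Further: GST tagged CIB1 binding a fluorescein labelled alphaIIb integrin peptide tracer; top concentration of the series differs between compounds.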 The note with it: CIB1-GST / FITC-alphaIIb peptide fluorescence polarization; series mostly up to 114 µM; activity change, negative = inhibition: at the top concentration. Summed up:
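Fluorescence polarization competition: CIB1-GST (1 uM final) preincubated with compound 15 min at room temperature, then FITC-labeled alphaIIb peptide (100 nM final) added for another 15 min. Polarization read at Ex 480/Em 540.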
(In general: qHTS replaces the single test concentration by a dilution series.)
Regarding `N#Cc1c(-c2ccc(Cl)cc2)no[n+]1[O-]`, the “activity change, negative = inhibition” value was -2.28%.
Under `CCCCc1ccc(-c2ccc(=O)n(CC(=O)NCCc3ccccc3)n2)cc1` stands 4.3%; under `O=C(NCc1ccccc1)Nc1ncnc2c1C(c1ccccc1)c1c(ccc3ccccc13)O2` (stereo not given), 5.23%; under `COc1cccc(C2c3c(ncn(-c4ccccc4C#N)c3=N)Oc3ccc4ccccc4c32)c1` (stereo not given), -0.988%.
Under `Cc1ccc(-c2nnc(N3CCC(C(N)=O)CC3)s2)cc1` stands 4.74%.
For `Cc1ccc(OCCn2c(CCNC(=O)Cc3ccccc3)nc3ccccc32)cc1` the value was 26.5%; for `Cc1ccc(NC(=O)c2cnn3c(-c4ccccc4)cc(C)nc23)cc1`, 5.03%.
On to `O=C(NCCc1nc2ccccc2n1CCOc1ccccc1F)C1CCCCC1`, for which the “activity change, negative = inhibition” value is 2.21%.
For `COc1cccc(C2c3c(ncn(-c4ccc(Br)cc4)c3=N)Oc3ccc4ccccc4c32)c1` (stereo not given) the value was -9.4%; for `Clc1ccc(CN(CCCNc2ncnc(NCCCc3cnc[nH]3)n2)c2ccc(Br)cn2)cc1Cl`, 2.63%.
Under `O=C(Cn1cc(CNCc2ccccc2)nn1)Nc1cc(C(F)(F)F)ccc1Cl` stands 4.52%; under `CN1CCN(Nc2nn3c(=O)c4ccccc4nc3s2)CC1`, 7.99%; under `O=C(Nc1ncc(-c2ccccc2)s1)c1ccc(-c2cccc([N+](=O)[O-])c2)o1`, 0.306%.
Under `FC(F)(F)c1cc(-c2ccc(CNc3nc(C4CCCC4)nc4ccccc34)cc2)ccn1` stands 18.9%.
For the compound `O=C1c2ccccc2C(=O)N1c1ccccn1`, the “activity change, negative = inhibition” value was 0.0842%.
Under `CC(C)(C)OC(=O)Cc1nnc(C(C(=O)OCc2ccccc2)c2ccccc2)s1` (stereo not given) stands 0.406%.
Under `Cc1cccc([S+](=O)([O-])NC2CCN(C#N)CC2)c1` stands -0.536%; under `O=[S+]([O-])(Nc1ccc(-c2nc3ccccc3[nH]2)cc1)c1ccc2c(c1)CCO2`, 0.754%; under `N#Cc1ccccc1CNc1nc2ncc(Br)cc2[nH]1`, -6.43%.
As to `CC(C)Nc1cccc(S(=O)(=O)N2CCCN(S(=O)(=O)c3ccc4c(c3)OCCO4)CC2)c1`, the “activity change, negative = inhibition” value was -3.99%.
For `N#Cc1ccc(NC(=O)Nc2nnc(-c3ccncc3)s2)c(Cl)c1` the value was 7.97%; for `NC(=O)C1CCN(c2ncc(-c3cccc(N4CCCC4)c3)s2)CC1`, -12.1%; for `COc1ccc(S(=O)(=O)Nc2cc(OC)cc3cccnc23)cc1`, -2.41%.
For `Nc1ccc(Nc2cc(O)c3ncccc3c2)cc1`, the “activity change, negative = inhibition” value is -18.4%.
In the case of `O=C1Cc2cc(C(=O)c3ccco3)ccc2N1`, the “activity change, negative = inhibition” value is -7.33%.
For `COc1cccc(C2=Nn3c(nnc3-c3cc(OC)ccc3OC)SC2)c1` the value was -5.74%.
For `COc1ccc(-c2ccc3ncnc(NCc4ccc(C)o4)c3c2)cc1OC` the value was 5.1%.
Under `COc1cccc(-c2nnc3n2N=C(c2ccccc2OC)CS3)c1` stands -1.11%; under `CN(Cc1ccc(-c2ccc(C#N)cc2)o1)c1ccc(N2CCN(C(=O)OC(C)(C)C)CC2)cc1`, -8.81%; under `Cc1cc(C)nc(NC(=S)N2CCN(c3cccc(OC(F)F)c3)CC2)c1`, -7.5%.
Turning to `COc1cccc(N2C(=O)c3ccccc3C2=O)n1`, the “activity change, negative = inhibition” value is 5.4%.
For `CC1=C(C(=O)Nc2nc3ccccc3s2)C2(CCCC2)N=C(Nc2nc3ccccc3o2)N1` the value was -0.823%; for `CC(C)(C)NS(=O)(=O)c1cccc(Nc2nn3c(=O)c4ccccc4nc3s2)c1`, 4.43%; for `N#CN1CCC(NS(=O)(=O)c2ccc(C(F)(F)F)cc2)CC1`, 4.43%.
Under `O=c1c2ccccc2nc2sc(Nc3ccc4c(c3)OCO4)nn12` stands -13.8%; under `Cc1cc(NS(=O)(=O)c2ccc3c(c2)CCC(=O)N3)ccc1F`, 1.56%.
For `CCOC(=O)c1nc(NCc2ccccc2)sc1C` the value was -2.45%; for `NC(=O)C1CCN(c2nc(-c3ccccc3)cs2)CC1`, 1.84%.
Take `Cc1cc(C=CC#N)cc(C)c1Nc1nc(Nc2ccc3c(c2)CCC3)c2[nH]cnc2n1`: the “activity change, negative = inhibition” value is -11.3%.
Under `FC(F)(F)c1ccccc1-c1nc(NCC#Cc2cccnc2)c2ccccc2n1` stands -7.09%.
